Screening results as filed in PubChem.
Hits are enriched below; roughly 4.8% of the tested compounds scored in any of these assays.
DRD3 agonist: agonists of human D3 dopamine receptor. P35462. D3R DiscoveRx beta-arrestin cells, luminescence, 90 min. max activation, %. actives 0.58% (n = 410,000); in the data active = max activation above about 30%; note: 0% is about no effect
Target sequence (P35462 whole entry, looked up): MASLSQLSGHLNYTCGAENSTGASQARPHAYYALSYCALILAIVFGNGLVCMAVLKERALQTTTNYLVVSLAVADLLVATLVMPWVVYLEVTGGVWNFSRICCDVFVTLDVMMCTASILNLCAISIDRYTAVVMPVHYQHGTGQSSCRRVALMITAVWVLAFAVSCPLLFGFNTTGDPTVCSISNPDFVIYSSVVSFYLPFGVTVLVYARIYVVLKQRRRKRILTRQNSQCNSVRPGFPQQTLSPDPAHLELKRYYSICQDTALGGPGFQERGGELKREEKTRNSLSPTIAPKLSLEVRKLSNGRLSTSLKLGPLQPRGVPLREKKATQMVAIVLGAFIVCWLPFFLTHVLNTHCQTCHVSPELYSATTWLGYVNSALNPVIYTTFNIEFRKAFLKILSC
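Cells at 1500/well, incubated overnight, then treated with pinned compounds (dopamine as control) for 90 min at 37 degrees C. DiscoveRx reagent added for 30 - 60 minutes at room temperature; luminescence read.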
HepG2 tox: counter-screen for TGF-b inhibitors: cytotoxicity in HepG2 cells. HepG2 CAGA-GFP viability, ATP luminescence, 18 h. Potency, µM (highest dose often 46.1 µM), for the others: at the highest dose activity change, negative = cytotoxicity, actives largely listed as cytotoxic. actives 0.76% (n = 410,000). AID 588856; note: potency is the fitted concentration of half-maximal effect
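HepG2 CAGA-GFP cells (1000/well, DMEM with 1% FBS) received compound, then TGF-beta at 500 pg/mL final, and were incubated 18 hours at 37 degrees C. Viability was read by CellTiter-Glo luminescence. Media-only wells were set as complete cell-killing and DMSO as no toxicity.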
ATXN2 expr inh: reduces ATXN2 reporter expression in HEK-293 cells; AID 1745845; HEK-293 ATXN2-luciferase reporter, luminescence, 24 h; Potency, µM (titrated, usually from 57 µM), without a hit: at the top dose activity change, negative = inhibition, most hits filed as inhibitors; actives 0.72% (n = 360,000); note: potency is the fitted concentration of half-maximal effect; % is set by controls: 0 for no effect and ±100 for the full control effect; nearly all actives have a fitted effect of over 55% in size
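qHTS (up to 57 uM final) was run with 24 h compound exposure of reporter cells at 37 °C. Each well was multiplexed: SteadyGlo luminescence measured ATXN2-luciferase expression after a fluorogenic Gly-Phe-AFC viability readout (25 uM final).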
D3 antag: blocks the human D3 dopamine receptor. AID 652054. max response, negative = inhibition, %. P35462. D3R cells, DiscoveRx beta-arrestin luminescence, antagonist mode; active compounds read low. actives 2.5% (n = 360,000); in the data active = max response below about -50%; inconclusive = no clear call, values can overlap the other calls; note: % is set by controls: 0 for no effect and ±100 for the full control effect
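Cells plated overnight at 1500 cells/well, then exposed to library compounds with dopamine controls for 90 minutes at 37 degrees C. DiscoveRx reagent added for 30–60 minutes at room temperature; luminescence read, quantitative HTS format.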
TGFb SMAD3 inh: TGF-b pathway inhibition. actives 1.2% (n = 410,000). Potency, µM (titrated, usually from 46.1 µM), without a hit: at the top dose activity, negative = inhibition, actives largely listed as inhibitors. HepG2 CAGA-GFP TGF-b/SMAD3 reporter, GFP fluorescence, 18 h; TGF-beta stimulated, 500 pg/mL final. AID 588855; note: potency is the fitted concentration of half-maximal effect; % is set by controls: 0 for no effect and ±100 for the full control effect; nearly all actives have a fitted effect of over 65% in size
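HEPG2 CAGA-GFP cells (1000/well, DMEM with 1% FBS) were pre-incubated 2 h at 37 degrees C, given compound by pin tool, then stimulated with TGF-beta at 500 pg/mL final for 18 h before per-cell GFP fluorescence imaging.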
ATXN viability: cell viability loss in ATXN counter-screen | S2 cells (HEK-293 line with an ATXN2-luciferase reporter) viability, CellTiter-Fluor protease fluorescence, 24 h | Potency, µM (top dose mostly 56.7 µM), most hits filed as cytotoxic | actives 0.49% (n = 400,000) | AID 651635; note: potency is the fitted concentration of half-maximal effect; nearly all actives have a fitted effect of over 40% in size
Numbers without * were called inactive; ! = not active in a repeat. Unless noted, calls come from the whole dose curve; as a rule, active = well fitted curve in the direction sought with a large enough effect; inconclusive = small, poorly fitted or top-dose-only effect, or another doubt; inactive = no such curve, though single readings can be large; an effect the other way counts as inactive or inconclusive.

How did CCCNc1nc(Nc2ccc([N+](=O)[O-])cc2)nc(N2CCOCC2)n1 do in these assays?
HepG2 tox: 8%; TGFb SMAD3 inh: 14%

Results for CN1CCN(C(c2ccccc2Cl)c2sc3nc(-c4ccco4)nn3c2O)CC1 (stereo unspecified) ?
DRD3 agonist: -9; HepG2 tox: 5%; TGFb SMAD3 inh: 12%

Results for COc1ccc(/C=C/C(=O)c2c(C)nc3ccccn23)cc1 ?
DRD3 agonist: 38*; HepG2 tox: -5%; ATXN2 expr inh: -5%; D3 antag: 16; TGFb SMAD3 inh: -16%; ATXN viability: inconclusive

Results for COc1ccc(-c2csc(NC(=O)c3c(OC)cccc3OC)n2)cc1 ?
DRD3 agonist: -1; HepG2 tox: 14µM*; ATXN2 expr inh: -24%; D3 antag: -5; TGFb SMAD3 inh: 5%; ATXN viability: inactive

How did CCCCCCSc1cc(-c2nc3ccc(C)cn3c2NCc2ccccc2)ccc1OC do in these assays?
DRD3 agonist: 62*!; HepG2 tox: -16%; ATXN2 expr inh: -19%; D3 antag: 40; TGFb SMAD3 inh: inconclusive; ATXN viability: 20µM*

What do the screens show for `Cc1ccccc1NC(NC(=O)OCCn1c([N+](=O)[O-])cnc1C)C(Cl)(Cl)Cl` (stereo unspecified)?
DRD3 agonist: -5; HepG2 tox: -1%; ATXN2 expr inh: 6%; D3 antag: -63*; TGFb SMAD3 inh: inconclusive; ATXN viability: inactive

What do the screens show for `COC(=O)C1CCN(Cc2ccc3c(c2)CN(C(=O)c2ccc(-n4cnnn4)cc2)CCO3)CC1`?
ATXN viability: inactive

Results for CC(OCCN1CCCC1)(c1ccc(F)cc1)c1ccc(F)cc1 ?
DRD3 agonist: -48; HepG2 tox: -30%; ATXN2 expr inh: -30%; D3 antag: -76*; TGFb SMAD3 inh: -27%; ATXN viability: inactive

How did COc1ccc(OCCNC2CCCC2)cc1 do in these assays?
DRD3 agonist: 0; HepG2 tox: -1%; D3 antag: 1; TGFb SMAD3 inh: 11%; ATXN viability: inconclusive

How did COc1cccc(C(=O)NCC2Cc3cccc(-c4nc(C)cnc4C)c3O2)c1OC (stereo unspecified) do in these assays?
ATXN viability: inactive

What do the screens show for `OC(COCc1ccccc1)CN1CCN(c2ccccc2F)CC1` (stereo unspecified)?
DRD3 agonist: 51*; HepG2 tox: -3%; D3 antag: 15; TGFb SMAD3 inh: 0%

How did COc1ccc(OCC(O)CN2CCCC2)cc1 (stereo unspecified) do in these assays?
DRD3 agonist: 8; HepG2 tox: 13µM*; D3 antag: -8; TGFb SMAD3 inh: 18%; ATXN viability: inactive

How did COc1cccc(CNC(=O)CSC2=Nc3ccccc3C3=NC(C(C)C)C(=O)N23)c1 (stereo unspecified) do in these assays?
DRD3 agonist: -11; HepG2 tox: -21%; ATXN2 expr inh: 6%; TGFb SMAD3 inh: 2%; ATXN viability: inactive

Results for Cc1ccc(CSc2cn(CC(=O)N3CCCCCC3)c3ccccc23)cc1 ?
DRD3 agonist: -10; HepG2 tox: -24%; TGFb SMAD3 inh: inconclusive

How did CC(=O)Oc1ccc2c(c1)C(=O)c1ccccc1CO2 do in these assays?
DRD3 agonist: -12; HepG2 tox: -7%; ATXN2 expr inh: 18%; D3 antag: inconclusive; TGFb SMAD3 inh: -2%; ATXN viability: inactive
